Data from the supplement of paper PMC6992640.
Structures can show the parent of a compound that is named as a salt. ± gives the standard deviation of the averaged measurements.

How the values were obtained:
Experiment in all cases: cell viability (% of vehicle); higher = less cytotoxic
Conditions in all cases: 10 µM; 72 h
HCI01 = tested on: HCI01 (cells of a triple-negative basal-like breast cancer xenograft)
HCI03 = tested on: HCI03 (cells of an ER-positive luminal breast cancer xenograft)
HCI09 = tested on: HCI09 (cells of a triple-negative luminal androgen receptor type breast cancer xenograft)
HCI11 = tested on: HCI11 (cells of an ER-positive luminal breast cancer xenograft)
HCI13 = tested on: HCI13 (cells of an ER-positive luminal breast cancer xenograft)
HCI16 = tested on: HCI16 (cells of a triple-negative basal-like breast cancer xenograft)
UCD52 = tested on: UCD52 (cells of a triple-negative basal-like breast cancer xenograft)
WHIM2 = tested on: WHIM2 (cells of a triple-negative basal-like breast cancer xenograft)
WHIM30 = tested on: WHIM30 (cells of a triple-negative basal-like breast cancer xenograft)
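Also: PDX cells carrying CMV promoter-driven luciferase, viability read as total photon flux per second by IVIS imaging following D-luciferin, vehicle control 0.1% DMSO.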

SMILES	cell viability (HCI01)	cell viability (HCI03)	cell viability (HCI09)	cell viability (HCI11)	cell viability (HCI13)	cell viability (HCI16)	cell viability (UCD52)	cell viability (WHIM2)	cell viability (WHIM30)
Cl.Cl.OCCOCCN1CCN(C(c2ccccc2)c2ccc(Cl)cc2)CC1 (stereo not given) [Hydroxyzine 2HCl]	169 ± 3.3	99.9	112 ± 5.6	117	85.42 ± 0.6	128	76.48 ± 0.64	97.2 ± 2.3	140 ± 23
CCCCCCCN(CC)CCCC(O)c1ccc(NS(C)(=O)=O)cc1.CCCCCCCN(CC)CCCC(O)c1ccc(NS(C)(=O)=O)cc1.O=C(O)C=CC(=O)O (stereo not given) [Ibutilide Fumarate]	93.5 ± 15	121	105 ± 18	103	130 ± 10	117	96.8 ± 2	122 ± 3	128 ± 21
S=c1nc[nH]c2nc[nH]c12 [Mercaptopurine (6-MP)]	108 ± 4.9	104	116 ± 6	81.6	92.3 ± 12	74.9	91.6 ± 4.2	99.3 ± 24	118 ± 32
CC12C=CC(=O)NC1CCC1C2CCC2(C)C(C(=O)Nc3cc(C(F)(F)F)ccc3C(F)(F)F)CCC12 (stereo not given) [Dutasteride]	129 ± 13	107	114 ± 15	92.4	123 ± 1.7	111	100 ± 4.5	90.3 ± 22	142 ± 12
O=C(NCCN1CCOCC1)c1ccc(Cl)cc1	129.4 ± 0.71	171	114 ± 22	113	102 ± 2.1	110	109 ± 8.9	111 ± 16	138 ± 4
CCCCCCCCCCCCCCCC(=O)OCC=C(C)C=CC=C(C)C=CC1=C(C)CCCC1(C)C [Retinyl (Vitamin A) Palmitate]	102 ± 22	100	88.4 ± 3.2	88.1	79 ± 17	104	94.3 ± 4.9	112 ± 27	125 ± 13
CC(=O)N1CCN(c2ccc(OCC3COC(Cn4ccnc4)(c4ccc(Cl)cc4Cl)O3)cc2)CC1 (single isomer, unassigned; (+)) [(+)-Ketoconazole]	151 ± 55	119	29.5 ± 5.5	87.9	98.9 ± 9.7	103	44.6 ± 2.7	134 ± 9.5	94.8 ± 11
COc1ccc2c(c1)c(CC(=O)OCC(=O)O)c(C)n2C(=O)c1ccc(Cl)cc1 [Acemetacin]	108 ± 3.5	113	97.6 ± 29	97.4	111 ± 9	106	78.2 ± 5	86.9 ± 22	76.6 ± 11
O=C(O)c1ccccc1 [Benzoic Acid]	143 ± 20	95.6	109 ± 25	104	70.3 ± 10	124	110 ± 8	127 ± 7.8	111 ± 15
CC(CCc1ccccc1)NCC(O)c1ccc(O)c(C(N)=O)c1.Cl (stereo not given) [Labetalol HCl]	101 ± 12	106	95.8 ± 9.3	104	105 ± 7.3	112	85.7 ± 7	110 ± 15	111 ± 13
CCCCCCNC(=O)n1cc(F)c(=O)[nH]c1=O [Carmofur]	110 ± 5.8	103	67.7 ± 9.4	131	80.9 ± 6.8	108	109 ± 41	92.5 ± 38	120 ± 17
COc1ccc(C2(C#N)CCC(C(=O)O)CC2)cc1OC1CCCC1 (stereo not given) [Cilomilast]	120 ± 9.7	114	89 ± 22	88.4	104 ± 9.8	146	103 ± 12	117 ± 8.9	113.9 ± 0.63
C[N+](C)(C)CC(O)CC(=O)[O-] [L-Carnitine inner salt]	123 ± 44	119	99.8 ± 10	95.7	111.7 ± 1.1	114	103 ± 3.8	96.9 ± 13	103 ± 10
C#CC1(OC(C)=O)CCC2C3CCC4=CC(OC(C)=O)CCC4C3CCC21C (stereo not given) [Ethynodiol diacetate]	136 ± 22	118	86.3 ± 5.5	73.4	142 ± 16	136	84.9 ± 5.6	107 ± 17	112 ± 16
O=C(CCc1ccc(O)cc1)c1c(O)cc(O)cc1OC1OC(CO)C(O)C(O)C1O (stereo not given) [Phloridzin]	104 ± 31	123	98.1 ± 10	97.7	106 ± 6.1	115	105 ± 4.7	96.2 ± 9.1	97.2 ± 7.4
C=C[C@]1(C)C[C@@H](OC(=O)CSC2C[C@H]3CC[C@@H](C2)N3C)[C@]2(C)[C@H](C)CC[C@]3(CCC(=O)[C@H]32)[C@@H](C)[C@@H]1O (stereo not given in full) [Retapamulin]	73.5 ± 21	113	83.2 ± 3.2	93.3	111 ± 10	109	81.8 ± 4.8	80.3 ± 5.3	146 ± 15
COc1ccccc1OCC(O)CN1CCN(CC(=O)Nc2c(C)cccc2C)CC1.Cl.Cl (stereo not given) [Ranolazine 2HCl]	95.6 ± 9.7	124	102 ± 7.6	109	105 ± 6	138	85.7 ± 14	114 ± 1.7	158 ± 20
CCCCC(=O)N(Cc1ccc(-c2ccccc2-c2nnn[nH]2)cc1)[C@H](C(=O)O)C(C)C.CCOC(=O)[C@H](C)C[C@@H](Cc1ccc(-c2ccccc2)cc1)NC(=O)CCC(=O)O	98.1 ± 17	141	95.6 ± 18	92.9	87.9 ± 5.7	112	95.1 ± 8.6	93.4 ± 8.2	131 ± 11

SMILES	cell viability (HCI01)	cell viability (HCI03)	cell viability (HCI09)	cell viability (HCI11)	cell viability (HCI13)	cell viability (HCI16)	cell viability (UCD52)	cell viability (WHIM2)	cell viability (WHIM30)
CNS(=O)(=O)Cc1ccc2[nH]cc(CCN(C)C)c2c1.O=C(O)CCC(=O)O [Sumatriptan Succinate]	89.3 ± 18	110	89.6 ± 31	82.8	81.4 ± 5.5	120	101 ± 13	106 ± 18	106 ± 4.2
COc1ccccc1Oc1c(NS(=O)(=O)c2ccc(C(C)(C)C)cc2)nc(-c2ncccn2)nc1OCCO [Bosentan]	110 ± 16	95.1	71.1 ± 21	86.4	83.7 ± 5.7	104	111 ± 2.8	114 ± 36	114 ± 3.2
Cc1cccc(C)c1OCC(C)N.Cl (stereo not given) [Mexiletine HCl]	127 ± 27	110	120 ± 46	123	122 ± 26	188	120 ± 7	129 ± 14	147 ± 1.7
Cl.O=S(=O)(c1cccc2cnccc12)N1CCCNCC1 [Fasudil (HA-1077) HCl]	81.6 ± 18	93.4	69.3 ± 9.2	76.2	79.6 ± 5.5	122	60.4 ± 9.9	87.3 ± 2.9	92.1 ± 12
Clc1ccc2nsnc2c1NC1=NCCN1 [Tizanidine]	97.7 ± 3.7	94.6	149 ± 74	110	109 ± 26	110	101 ± 7.1	82.1 ± 22	91.9 ± 20
CC1C(NC(=O)C(=NOC(C)(C)C(=O)O)c2csc(N)n2)C(=O)N1S(=O)(=O)O (stereo not given) [Aztreonam]	104 ± 4.2	113	96.5 ± 6.8	109	118 ± 15	114	95.9 ± 3	84.4 ± 8.5	123 ± 30
Oc1ccc(OC2CCCCO2)cc1 (stereo not given) [Deoxyarbutin]	103 ± 22	138	127 ± 11	112	84.9 ± 5.5	145	129 ± 4.3	132 ± 34	117 ± 11
CO[C@H]1/C=C/O[C@@]2(C)Oc3c(C)c(O)c4c(c3C2=O)C(=O)/C(=C/NN2CCN(C)CC2)C(=C4O)NC(=O)/C(C)=C/C=C/[C@H](C)[C@H](O)[C@@H](C)[C@@H](O)[C@@H](C)[C@H](OC(C)=O)[C@@H]1C [Rifampin]	86.5 ± 29	133	85.8 ± 2.5	94.5	108 ± 16	145	82.91 ± 0.51	64 ± 0.77	94.88 ± 0.76
O=C(NC(Cc1cc(=O)[nH]c2ccccc12)C(=O)O)c1ccc(Cl)cc1 (stereo not given) [Rebamipide]	92.4 ± 31	129	88.63 ± 0.71	97	117 ± 5.6	102	100 ± 6.4	86.2 ± 10	115 ± 8.9
CC(O)C1C(=O)N2C(C(=O)O)=C(SC3CNC(C(=O)N(C)C)C3)C(C)C12 (stereo not given) [Meropenem]	103 ± 7	106	87.1 ± 6.1	95.1	98.6 ± 2.3	103	73.2 ± 6.8	83.4 ± 4.6	112 ± 5.1
CCOc1cc(CC(=O)NC(CC(C)C)c2ccccc2N2CCCCC2)ccc1C(=O)O (stereo not given) [Repaglinide]	88 ± 1.1	131	117 ± 15	111	80.3 ± 12	118	80.672 ± 0.07	96.8 ± 5.5	126 ± 18
COc1cc(C)c(C=CC(C)=CC=CC(C)=CC(=O)O)c(C)c1C [Acitretin]	113 ± 9.7	72.4	90.9 ± 14	86.5	83 ± 13	76.7	130 ± 8.7	90.5 ± 16	145 ± 42
CCN(CCO)CCCOc1ccc2c(Nc3cc(CC(=O)Nc4cccc(F)c4)[nH]n3)ncnc2c1 [Barasertib (AZD1152-HQPA)]	136 ± 22	118	79.2 ± 6.8	91.5	97.3 ± 5.7	143	107 ± 20	89.4 ± 4	131 ± 0.53
CCc1cc(C(N)=S)ccn1 [Ethionamide]	105 ± 11	111	100 ± 3.6	104	136 ± 15	100	82.3 ± 9.9	92.7 ± 8.7	98.5 ± 9.4
CC(C=CC1=C(C)CCCC1(C)C)=CC=CC(C)=CC(=O)O [Isotretinoin]	139 ± 2	109	91.69 ± 0.3	122	119 ± 3.2	105	190 ± 2.4	91.5 ± 10	142.94 ± 0.0078
COC(=O)N=NC=C1C=[N+]([O-])c2ccccc2N1O [Carbadox]	106 ± 3.1	116	97.8 ± 8.7	107	106 ± 28	98.8	72.3 ± 12	96.8 ± 9.7	114 ± 9.4
O=C(O)c1cccnc1 [Nicotinic Acid]	97.2 ± 15	119	100 ± 20	87.3	112 ± 18	98.5	92.8 ± 2.8	84.3 ± 10	143.6 ± 0.45
